From PubChem BioAssay
Most compounds without a hit are left out; they make up all but 1.8% or so of the library.
GSTO1 counter = blocks human GSTO1 in RBBP9 counter-screen; recombinant GSTO1, activity-based probe fluorescence polarization; P78417; AID 1974; inhibition, % at 5.96 µM; actives 1.1% (n = 300,000);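 active = inhibition above the campaign mean inhibition plus 3 SD, cut at about 35% in these data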;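 note: 0% = GSTO1-1 with DMSO and 100% = wells lacking GSTO1-1 enzyme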
Fam108B counter = blocks mouse Fam108B hydrolase in RBBP9 counter-screen; inhibition, % at 9.51 µM; actives 0.33% (n = 300,000); recombinant Fam108B, FP-Rh probe fluorescence polarization;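 active = inhibition above the screen mean inhibition plus 3 SD, computed separately per campaign, cut at about 18% in these data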;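 note: inhibitors lower polarization as less probe binds the enzyme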
LYPLA1 inh = blocks human lysophospholipase 1, a PME1 counter-screen | recombinant LYPLA1, FP-Rh probe fluorescence polarization | AID 2174 | O75608 | inhibition, % at 5.9 µM | actives 0.16% (n = 320,000);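 active = inhibition above the mean of all tested compounds plus 3 SD, set per campaign, cut at about 14% in these data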;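 note: inhibitors block serine hydrolase probe labeling of LYPLA1 so polarization falls; 0% = enzyme with DMSO and 100% = wells lacking LYPLA1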
PAD4 FP inh = PAD4 (human) enzyme inhibition; Q9UM07; recombinant PAD4, RCA probe fluorescence polarization; inhibition, % at 6.36 µM; actives 0.41% (n = 330,000); AID 485272;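 active = percent inhibition above a cutoff equal to the mean of all tested compounds plus 3 SD, cut at about 15% in these data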;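 note: 0% = PAD4 with RCA probe and DMSO and 100% = probe without PAD4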
LYPLA2 counter = blocks human lysophospholipase 2, a PME1 counter-screen. O95372. recombinant LYPLA2, FP-Rh probe fluorescence polarization. inhibition, % at 5.9 µM. actives 0.38% (n = 320,000). AID 2177;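 active = inhibition above the screen-wide mean plus 3 SD, limit set per campaign, cut at about 26% in these data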;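 note: 0% = LYPLA2 with DMSO and 100% = wells lacking LYPLA2 enzyme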
Target sequence (O95372 whole entry, looked up): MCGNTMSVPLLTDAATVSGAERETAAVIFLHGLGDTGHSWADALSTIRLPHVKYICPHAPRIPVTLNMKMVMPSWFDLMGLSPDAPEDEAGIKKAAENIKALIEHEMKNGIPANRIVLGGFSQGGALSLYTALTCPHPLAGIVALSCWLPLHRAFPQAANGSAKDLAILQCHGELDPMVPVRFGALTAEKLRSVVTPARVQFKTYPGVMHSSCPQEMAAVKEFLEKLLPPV
PME-1 primary = blocks human protein phosphatase methylesterase 1. actives 0.53% (n = 320,000). recombinant PME-1, FP-Rh probe fluorescence polarization. inhibition, % at 5.9 µM;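 active = inhibition above the campaign mean of all compounds plus 3 SD, cut at about 26% in these data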;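 note: competitive labeling of PME-1 active site by serine hydrolase directed probe; 0% = PME-1 with DMSO and 100% = wells lacking PME-1 enzyme; inhibitors block probe labeling so polarization falls and inhibition rises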
Target sequence (Q9Y570 whole entry, looked up): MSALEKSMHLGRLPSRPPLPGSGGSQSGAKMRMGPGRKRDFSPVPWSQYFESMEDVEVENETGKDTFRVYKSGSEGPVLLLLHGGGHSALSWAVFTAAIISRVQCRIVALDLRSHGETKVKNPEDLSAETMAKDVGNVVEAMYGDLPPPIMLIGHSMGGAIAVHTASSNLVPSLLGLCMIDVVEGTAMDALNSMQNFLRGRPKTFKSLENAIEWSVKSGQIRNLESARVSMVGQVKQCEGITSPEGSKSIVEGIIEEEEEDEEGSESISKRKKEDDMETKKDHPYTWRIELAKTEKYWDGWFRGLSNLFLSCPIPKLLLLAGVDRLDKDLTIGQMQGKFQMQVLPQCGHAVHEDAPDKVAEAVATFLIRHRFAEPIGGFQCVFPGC
GSTO1 confirm = GSTO1 (human) inhibition, confirmation | shares compounds with GSTO1 counter | recombinant GSTO1, probe fluorescence polarization | inhibition, % at 5.96 µM | actives 54% (n = 2,400);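 active = inhibition above the primary screen's cutoff, its mean inhibition plus 3 SD, cut at about 35% in these data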;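 note: loss of polarization as inhibitors block binding of rhodamine sulfonate ester activity probe; 0% = GSTO1 with DMSO and 100% = wells lacking GSTO1 enzyme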
GSTO1 recomb ABPP = inhibitors of recombinant human GSTO1; gel ABPP SE-Rh probe fluorescence; actives 30% (n = 130); shares compounds with GSTO1 counter; AID 463110; inhibition, % at 1 µM;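 active = inhibition of the enzyme GSTO1 above about 75%, limit read from the data; inactive = inhibition below that limit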
* marks the source's active call; other numbers are inactive results; · = no result given.

SMILES | GSTO1 counter | Fam108B counter | LYPLA1 inh | PAD4 FP inh | LYPLA2 counter | PME-1 primary | GSTO1 confirm | others
Nc1c(C(=O)NCc2ccco2)c2nc3ccccc3nc2n1Cc1ccc(F)cc1 | 71* | -1 | 0 | -5 | 2 | 0 | 2
CCN(CC)c1ccc(N=Cc2c(O)n(Cc3ccccc3)c(=O)[nH]c2=O)cc1 | 6 | 2 | -2 | -14 | -2 | 2 | ·
CCCCOCCCn1c(N)c(C(=O)OCCOC)c2nc3ccccc3nc21 | 38* | 3 | -1 | -11 | -7 | -2 | 35*
CC(C)n1c(O)c(C=NCc2ccccc2)c(=O)[nH]c1=S | -2 | -1 | 0 | 3 | 4 | -4 | ·
COCCCn1c(N)c(C(=O)NCCC(C)C)c2nc3ccccc3nc21 | 39* | 2 | -6 | -10 | -9 | 7 | 64*
CCCOC(=O)c1c(N)n(Cc2cccs2)c2nc3ccccc3nc12 | 42* | -1 | -6 | -19 | -4 | 9 | -2
O=[N+]([O-])c1cc(S(=O)(=O)c2ccc(O)c([N+](=O)[O-])c2)ccc1O | 40* | 16 | 0 | -6 | 7 | -1 | 49*
CC(C)CCOC(=O)c1c(N)n(CC2CCCO2)c2nc3ccccc3nc12 (centres undefined) | 53* | 0 | -2 | 1 | 4 | 3 | -2
O=C1NC(=O)N(Cc2ccco2)C(=O)/C1=C/c1ccc(-c2cccc([N+](=O)[O-])c2)o1 | 40* | 16 | 1 | 0 | 5 | -2 | 27
Cn1ccc(NC(=O)CCl)n1 | 62* | -2 | 4 | -2 | 2 | -1 | 85*
Cc1cc(NC(=O)CCl)nn1C | 85* | 1 | 1 | 1 | 2 | 1 | 86*
Cc1ccc(-c2cc(C(F)F)n3ncc(C(=O)N4CCC5(CC4)OCCO5)c3n2)cc1 | -9 | 4 | -1 | -3 | -2 | -1 | ·
COC(=O)C(O)(c1c(C)[nH]n(-c2ccccc2)c1=O)C(F)(F)F (centres undefined) | 50* | 2 | 2 | 4 | 9 | 1 | 52*
C[C@]12CCC3C(CC[C@H]4C[C@@H](O)[C@H](O)C[C@]34C)C1CC[C@@H]2O (some centres undefined) | · | · | · | -2 | · | · | ·
COc1cccc(N2C(=O)NC(=O)/C(=C/c3ccc([N+](=O)[O-])s3)C2=O)c1 | 44* | 9 | -3 | -7 | -6 | 3 | 36*
Nc1c(C(=O)OC2CCCCC2)c2nc3ccccc3nc2n1CC1CCCO1 (centres undefined) | 42* | 3 | -4 | -13 | 4 | 5 | -2
CC(C)COP(=O)(OCC(C)C)C(O)c1cccnc1 (centres undefined) | 6 | 3 | 1 | -3 | -1 | 3 | ·
C[C@@H]1CCC2[C@@H](C)C(=O)O[C@@H]3OC4(C)CCC1[C@@]23OO4 (some centres undefined) | · | · | · | -6 | · | · | ·
CC1C2Cc3ccc(O)cc3[C@]1(C)CCN2CCc1ccccc1 (some centres undefined) | · | · | · | -4 | · | · | ·
Cc1cc(NC(=O)CCl)on1 | 73* | 0 | 0 | 2 | 3 | 4 | 99*
COCCO[C@H]1CCC2C3CC=C4C[C@@H](O)CC[C@]4(C)C3CC[C@@]21C (some centres undefined) | · | · | · | 0 | · | · | ·
COCC(C)OC(=O)c1c(N)n(Cc2ccco2)c2nc3ccccc3nc12 (centres undefined) | 59* | -1 | -3 | -11 | 1 | -1 | 18
Cc1ccc(S(=O)(=O)N2CC2(C)CCl)cc1 (centres undefined) | 44* | -3 | 2 | -4 | -1 | -3 | 67* | GSTO1 recomb ABPP=11
CCN(CC)c1ccc(N=Cc2c(O)n(-c3ccccc3C)c(=O)[nH]c2=O)cc1 | 28 | -3 | -2 | 11 | -1 | 6 | ·
Cc1nc(Cl)sc1C(=O)Nc1ccc2ccccc2c1 | 55* | -3 | -7 | 2 | -3 | -12 | 54*
SMILES | GSTO1 counter | Fam108B counter | LYPLA1 inh | PAD4 FP inh | LYPLA2 counter | PME-1 primary | GSTO1 confirm | others
Nc1c(C(=O)NCc2ccco2)c2nc3ccccc3nc2n1Cc1ccccc1 | -2 | -2 | -3 | -4 | -3 | 6 | ·
Cc1ccc(S(=O)(=O)N2CN3CCN(C3)C2)cc1 | 2 | 3 | 1 | 0 | 4 | 4 | ·
Nc1cccc(N=Cc2c(O)n(Cc3ccc(F)cc3)c(=O)[nH]c2=O)c1 | -5 | -1 | 0 | 0 | -8 | -2 | ·
CNCCc1ccc(O)c(O)c1 | 73* | -1 | -2 | -5 | 2 | 0 | 8
Cc1cc(=O)[nH]c(CCl)n1 | 67* | -1 | 1 | -4 | 1 | 3 | 90* | GSTO1 recomb ABPP=14
O=C(NC1CCCCC1)Oc1cc2oc(=O)sc2cc1Cl | 55* | 5 | 4 | 2 | 0 | 0 | 13
Cc1cc(C(=O)Nc2ccccc2)nn1C(C)(C)C | 7 | 3 | -1 | 3 | 0 | -1 | ·
O=c1[nH]c(=S)[nH]c(O)c1N=Nc1ccc(SC(F)F)cc1 | 3 | 0 | 2 | -1 | 1 | -3 | ·
CC(C)OC(=O)c1c(N)n(CC2CCCO2)c2nc3ccccc3nc12 (centres undefined) | 45* | -1 | 0 | -16 | -3 | -3 | 5
CCCCn1c(N)c(C(=O)NCc2cccs2)c2nc3ccccc3nc21 | 61* | -1 | -3 | 2 | 1 | 8 | 82*
N/C(=N\[N+](=O)[O-])N1CCN(C(=O)c2ccccn2)CC1 | 3 | -6 | -1 | -1 | -7 | -3 | ·
Cc1ccc(Cn2nnnc2CN2CCC(n3nnc4cc(C(F)(F)F)ccc43)CC2)cc1 | -8 | 3 | -1 | 1 | 15 | -1 | ·
O=C(N/N=C/c1c(O)n(-c2cccc3ccccc23)c(=O)[nH]c1=O)c1ccncc1 | 6 | 2 | 0 | -5 | 2 | -1 | ·
CCCCCCn1c(N)c(C(=O)NCCN2CCOCC2)c2nc3ccccc3nc21 | 5 | -1 | -3 | -2 | -10 | 4 | ·
COP(=O)(OC)C(NC(=O)/C=C/c1ccccc1)C(Cl)(Cl)Cl (centres undefined) | 39* | 1 | 2 | -5 | -2 | 2 | 69*
O=C(NC1CCCCC1)N1C[C@H]2C[C@@H](C1)c1cccc(=O)n1C2 | -2 | 3 | -3 | -5 | 2 | 0 | ·
Cn1c(O)c(Cc2ccc(OCc3ccccc3)cc2)c(=O)n(C)c1=O | 6 | -1 | -1 | -1 | -2 | 4 | ·
COc1ccc(Cn2c(N)c(C(=O)NCc3ccco3)c3nc4ccccc4nc32)cc1 | 24 | 2 | -18 | -10 | -12 | -10 | ·
C1CC2OC2CC1C1CO1 (centres undefined) | · | · | 0 | -7 | 5 | -2 | ·
